We go through eight molecules from ChEMBL document CHEMBL3988442, “University of Dundee, Small-Polar-MMV Screening Library” (2021).

For some of these results: Results with a measured potency or affinity are listed apart.

Common to all, as to set-up: scale not given: direction of the effect not stated beside the values
For assay [1], the target named is Protein translocase subunit SecA (Escherichia coli (strain K12)) (UniProt P10408). The assay can be described thus: Assay to Identify E. coli SecA ATPase Inhibitors. In kind it is functional. The note with it: 30 µM.
Chain of Protein translocase subunit SecA (Escherichia coli (strain K12)) (P10408 whole entry): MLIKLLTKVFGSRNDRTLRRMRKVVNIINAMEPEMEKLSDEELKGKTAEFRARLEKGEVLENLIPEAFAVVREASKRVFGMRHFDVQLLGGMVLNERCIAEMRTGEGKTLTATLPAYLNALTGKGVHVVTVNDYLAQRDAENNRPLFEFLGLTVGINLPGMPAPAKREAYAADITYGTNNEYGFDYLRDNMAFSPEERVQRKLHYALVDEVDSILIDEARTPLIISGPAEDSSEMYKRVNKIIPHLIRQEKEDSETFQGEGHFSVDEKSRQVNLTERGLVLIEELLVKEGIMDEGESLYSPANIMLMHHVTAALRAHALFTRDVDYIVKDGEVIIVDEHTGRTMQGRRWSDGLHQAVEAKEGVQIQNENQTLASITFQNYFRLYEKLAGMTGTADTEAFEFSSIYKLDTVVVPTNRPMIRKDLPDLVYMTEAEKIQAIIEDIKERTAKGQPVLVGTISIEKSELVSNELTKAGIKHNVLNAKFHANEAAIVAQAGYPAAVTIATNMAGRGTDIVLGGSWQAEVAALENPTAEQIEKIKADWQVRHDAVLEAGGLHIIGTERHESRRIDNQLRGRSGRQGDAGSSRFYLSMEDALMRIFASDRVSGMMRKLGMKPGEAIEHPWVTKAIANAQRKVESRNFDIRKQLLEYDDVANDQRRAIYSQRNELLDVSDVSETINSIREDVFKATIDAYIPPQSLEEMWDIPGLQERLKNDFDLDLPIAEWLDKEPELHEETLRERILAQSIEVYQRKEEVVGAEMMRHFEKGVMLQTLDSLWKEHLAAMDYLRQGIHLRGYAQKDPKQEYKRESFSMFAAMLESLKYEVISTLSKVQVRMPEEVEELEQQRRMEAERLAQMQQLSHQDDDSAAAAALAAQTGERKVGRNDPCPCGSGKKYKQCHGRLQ
In assay [2] the target is T1, Ubiquitin-activating enzyme e1, putative (Leishmania donovani (strain BPK282A1)) (UniProt E9BSI1).
T1 sequence (whole entry): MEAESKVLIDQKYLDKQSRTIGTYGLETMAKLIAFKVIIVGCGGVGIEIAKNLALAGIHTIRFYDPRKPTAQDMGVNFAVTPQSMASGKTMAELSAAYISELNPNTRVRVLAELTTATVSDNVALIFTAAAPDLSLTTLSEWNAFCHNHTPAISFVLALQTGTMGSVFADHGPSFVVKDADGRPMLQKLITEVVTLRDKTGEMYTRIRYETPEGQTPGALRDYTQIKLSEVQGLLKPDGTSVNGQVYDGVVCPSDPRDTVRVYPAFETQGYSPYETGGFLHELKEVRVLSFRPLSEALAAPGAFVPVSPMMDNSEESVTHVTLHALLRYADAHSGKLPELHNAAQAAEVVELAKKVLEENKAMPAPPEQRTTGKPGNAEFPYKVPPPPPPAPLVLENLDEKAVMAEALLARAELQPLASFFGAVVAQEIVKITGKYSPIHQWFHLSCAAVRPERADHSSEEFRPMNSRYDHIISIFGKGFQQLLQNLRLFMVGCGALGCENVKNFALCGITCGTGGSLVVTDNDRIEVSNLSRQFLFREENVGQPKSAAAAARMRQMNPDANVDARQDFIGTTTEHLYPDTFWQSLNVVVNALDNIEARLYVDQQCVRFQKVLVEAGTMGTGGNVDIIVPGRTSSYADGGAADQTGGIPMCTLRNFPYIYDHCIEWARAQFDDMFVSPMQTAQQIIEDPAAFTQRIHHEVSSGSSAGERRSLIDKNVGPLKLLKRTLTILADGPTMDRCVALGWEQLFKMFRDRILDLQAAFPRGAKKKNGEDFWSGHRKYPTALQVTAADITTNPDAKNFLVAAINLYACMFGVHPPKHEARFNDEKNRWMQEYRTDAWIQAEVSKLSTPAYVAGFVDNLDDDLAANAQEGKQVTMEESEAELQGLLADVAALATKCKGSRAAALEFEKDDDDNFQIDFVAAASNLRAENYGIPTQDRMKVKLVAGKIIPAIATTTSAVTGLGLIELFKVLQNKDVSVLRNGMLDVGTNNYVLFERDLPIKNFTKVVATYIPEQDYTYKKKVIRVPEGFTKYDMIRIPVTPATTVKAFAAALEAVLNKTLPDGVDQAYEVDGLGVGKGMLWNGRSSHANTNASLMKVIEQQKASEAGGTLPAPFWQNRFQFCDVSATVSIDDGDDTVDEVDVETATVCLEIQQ
As to the kind of experiment: Leishmania donovani Ubiquitin Activating Enzyme (LdE1). In kind it is functional. The note with it: 30 µM.

For assay [3], the target named is AMP-activated protein kinase, AMPK (Homo sapiens) (UniProt P54646+O43741+P54619+Q9UGJ0+Q9Y478+Q13131+Q9UGI9). The assay can be described thus: AMP-dependent Kinase enzyme assay. An in vitro enzyme assay that detects ADP turnover that is directly proportional to AMPK activity. This uses naive AMPK that is activated during the assay with MK-8722. In kind it is functional. The note with it: 30 µM.

The target in assay [4] is Sialic acid-binding Ig-like lectin 9 (Homo sapiens) (UniProt Q9Y336). As to the kind of experiment: Hs-Siglec9 ALPHAscreen SOP 20170721. The note with it: 10 µM. A general note: Alpha assays give light when donor and acceptor beads are brought close together.
Chain of Sialic acid-binding Ig-like lectin 9 (Homo sapiens) (Q9Y336 whole entry): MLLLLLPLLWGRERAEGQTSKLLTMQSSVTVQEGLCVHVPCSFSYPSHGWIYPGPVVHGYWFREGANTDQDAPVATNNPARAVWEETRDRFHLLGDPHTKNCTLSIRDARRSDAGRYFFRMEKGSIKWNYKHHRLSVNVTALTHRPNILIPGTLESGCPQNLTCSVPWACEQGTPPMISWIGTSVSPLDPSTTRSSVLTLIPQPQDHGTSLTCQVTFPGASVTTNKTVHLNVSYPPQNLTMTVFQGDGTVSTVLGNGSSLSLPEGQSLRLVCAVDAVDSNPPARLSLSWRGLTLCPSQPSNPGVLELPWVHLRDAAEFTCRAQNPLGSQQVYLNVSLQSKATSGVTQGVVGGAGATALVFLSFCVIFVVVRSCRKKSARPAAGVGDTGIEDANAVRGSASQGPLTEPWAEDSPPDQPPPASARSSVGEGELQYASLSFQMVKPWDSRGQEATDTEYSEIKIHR
The subject of the next assay is Trypanosoma cruzi. The assay can be described thus: Trypanosoma cruzi phosphomannomutase and mannose-1-phosphate guanylyltransferase assay. In kind it is functional. The note with it: 10 µM.
Assay [5] addresses T2, Arginase-2, mitochondrial (Homo sapiens) (UniProt P78540).
T2 sequence (whole entry): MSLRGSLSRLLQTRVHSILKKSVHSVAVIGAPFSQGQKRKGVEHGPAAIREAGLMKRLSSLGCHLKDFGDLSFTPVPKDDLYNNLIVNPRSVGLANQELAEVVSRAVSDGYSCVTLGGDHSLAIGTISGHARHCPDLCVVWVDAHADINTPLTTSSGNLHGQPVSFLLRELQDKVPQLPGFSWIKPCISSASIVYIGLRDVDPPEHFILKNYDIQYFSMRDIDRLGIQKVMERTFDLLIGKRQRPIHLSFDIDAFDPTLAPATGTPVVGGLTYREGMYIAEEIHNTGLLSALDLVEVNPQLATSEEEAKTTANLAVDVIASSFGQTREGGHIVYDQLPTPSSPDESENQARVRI
The assay can be described thus: in vitro enzyme assay to detect the production of urea directly proportional to the activity of Arginase II. Note: in the data most compounds retested in dose-response had high values. The assay is classed as functional. The note with it: 33.3 µM.

Assay [6] has as its target T3, Proteasome subunit beta (Trypanosoma cruzi) (UniProt O96673).
T3 sequence (whole entry): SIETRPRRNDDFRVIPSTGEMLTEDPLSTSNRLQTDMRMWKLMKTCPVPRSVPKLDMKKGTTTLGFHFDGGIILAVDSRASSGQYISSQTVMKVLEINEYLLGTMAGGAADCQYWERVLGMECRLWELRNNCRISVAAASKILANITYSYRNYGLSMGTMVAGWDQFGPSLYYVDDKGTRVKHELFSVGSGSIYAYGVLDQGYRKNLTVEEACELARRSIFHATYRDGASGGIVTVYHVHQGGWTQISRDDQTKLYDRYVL
As to the kind of experiment: Trypanosoma cruzi proteasome chymotrypsin-like activity (TcProtChymo) assay. Note: in the data most compounds retested in dose-response had high values. In kind it is functional. The note with it: 9.37 µM.

The species named for a further assay is Homo sapiens. As to the kind of experiment: To identify inhibition of the IFN signalling (Jak-Stat) pathway via expression of an eGFP reporter gene under the control of an IFN-stimulated response element (ISRE) containing MxA promoter. In kind it is functional. The note with it: 30 µM. (In a reporter assay the amount or activity of a reporter protein is the signal.)

The target in assay [7] is T4, Tyrosyl-tRNA synthetase, putative (Trypanosoma cruzi (strain CL Brener)) (UniProt Q4DSP6).
T4 sequence (whole entry): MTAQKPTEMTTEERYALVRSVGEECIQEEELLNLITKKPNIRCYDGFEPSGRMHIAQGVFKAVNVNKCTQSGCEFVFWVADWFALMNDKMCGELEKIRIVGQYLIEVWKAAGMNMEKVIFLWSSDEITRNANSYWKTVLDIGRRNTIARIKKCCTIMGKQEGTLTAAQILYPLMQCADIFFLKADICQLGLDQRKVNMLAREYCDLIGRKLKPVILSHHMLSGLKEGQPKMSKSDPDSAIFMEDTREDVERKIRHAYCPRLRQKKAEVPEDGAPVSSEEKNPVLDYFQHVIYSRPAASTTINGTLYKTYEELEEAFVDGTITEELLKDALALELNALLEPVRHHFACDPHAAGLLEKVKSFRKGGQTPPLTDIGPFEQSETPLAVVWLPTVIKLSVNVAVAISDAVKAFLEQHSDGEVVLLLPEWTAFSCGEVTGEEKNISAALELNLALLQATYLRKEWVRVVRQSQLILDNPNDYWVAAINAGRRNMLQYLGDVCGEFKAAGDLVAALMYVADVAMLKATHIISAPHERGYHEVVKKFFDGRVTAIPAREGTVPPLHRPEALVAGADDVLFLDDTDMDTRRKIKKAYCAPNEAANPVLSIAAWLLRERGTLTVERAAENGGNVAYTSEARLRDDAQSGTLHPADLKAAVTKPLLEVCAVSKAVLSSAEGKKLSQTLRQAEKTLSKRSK
As to the kind of experiment: Trypanosoma cruzi tyrosyl tRNA synthetase (TcYRS) _High Tyrosine SOP. Note: in the data most compounds retested in dose-response had high values. The note with it: 30 µM. In kind it is functional.

Assay [8] has as its target T4, Tyrosyl-tRNA synthetase, putative (Trypanosoma cruzi (strain CL Brener)). The assay can be described thus: Trypanosoma cruzi tyrosyl tRNA synthetase (TcYRS) SOP. In kind it is functional. The note with it: 30 µM.
Assay [9] concerns the target Chromo domain-containing protein 1 (Saccharomyces cerevisiae (strain ATCC 204508 / S288c) (Baker's yeast)) (UniProt P32657). The assay can be described thus: ScCHD-1 Enzyme Inhibition Assay. Note: in the data most compounds retested in dose-response had high values. The assay is classed as functional. The note with it: 30 µM.

Chain of Chromo domain-containing protein 1 (Saccharomyces cerevisiae (strain ATCC 204508 / S288c) (Baker's yeast)) (P32657 whole entry, the tested form may be a part): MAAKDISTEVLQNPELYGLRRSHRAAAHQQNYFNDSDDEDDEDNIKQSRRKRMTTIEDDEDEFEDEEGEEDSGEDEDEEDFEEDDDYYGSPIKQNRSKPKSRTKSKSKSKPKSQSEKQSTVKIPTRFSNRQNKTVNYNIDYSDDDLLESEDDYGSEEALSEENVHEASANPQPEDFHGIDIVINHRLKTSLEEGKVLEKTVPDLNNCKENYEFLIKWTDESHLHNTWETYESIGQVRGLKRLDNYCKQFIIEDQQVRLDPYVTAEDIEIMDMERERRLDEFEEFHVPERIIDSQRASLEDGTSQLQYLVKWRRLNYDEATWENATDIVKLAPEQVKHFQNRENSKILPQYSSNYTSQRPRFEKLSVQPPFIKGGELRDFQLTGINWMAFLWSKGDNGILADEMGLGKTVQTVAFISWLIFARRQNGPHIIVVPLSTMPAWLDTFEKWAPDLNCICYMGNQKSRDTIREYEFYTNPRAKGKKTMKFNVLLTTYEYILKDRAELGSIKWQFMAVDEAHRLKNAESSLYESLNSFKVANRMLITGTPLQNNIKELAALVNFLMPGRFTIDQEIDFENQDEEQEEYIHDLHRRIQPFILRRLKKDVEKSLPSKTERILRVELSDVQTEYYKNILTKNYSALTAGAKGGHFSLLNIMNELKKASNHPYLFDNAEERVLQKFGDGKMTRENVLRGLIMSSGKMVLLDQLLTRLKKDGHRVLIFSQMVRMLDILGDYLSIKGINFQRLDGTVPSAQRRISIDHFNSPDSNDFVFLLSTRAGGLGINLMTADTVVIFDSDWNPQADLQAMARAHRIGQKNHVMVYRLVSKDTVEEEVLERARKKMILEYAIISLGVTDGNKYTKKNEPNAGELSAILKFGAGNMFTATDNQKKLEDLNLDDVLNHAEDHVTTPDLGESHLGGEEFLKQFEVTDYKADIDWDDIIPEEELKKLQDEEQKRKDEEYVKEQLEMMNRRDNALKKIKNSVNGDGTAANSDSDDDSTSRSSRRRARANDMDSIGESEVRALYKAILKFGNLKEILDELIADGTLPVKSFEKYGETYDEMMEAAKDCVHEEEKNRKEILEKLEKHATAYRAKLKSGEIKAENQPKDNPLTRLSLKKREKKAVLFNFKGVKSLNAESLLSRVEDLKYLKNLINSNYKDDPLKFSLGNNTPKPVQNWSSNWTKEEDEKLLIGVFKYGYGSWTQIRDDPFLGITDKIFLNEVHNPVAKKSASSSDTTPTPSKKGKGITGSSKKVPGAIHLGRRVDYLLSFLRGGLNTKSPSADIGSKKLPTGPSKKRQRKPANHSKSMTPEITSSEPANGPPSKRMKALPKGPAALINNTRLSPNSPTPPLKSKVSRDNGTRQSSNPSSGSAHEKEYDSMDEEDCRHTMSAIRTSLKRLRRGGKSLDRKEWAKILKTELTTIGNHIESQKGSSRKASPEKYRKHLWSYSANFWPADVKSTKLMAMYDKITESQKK

Take `Cc1ccc(NC(=O)CNc2cccc3c2CCCC3)c(Br)c1`: the Percent Effect in assay [1] was -0.516%; in [2], 0%; in [3], -8.17%; in assay [4], 10.7%; in the assay with Trypanosoma cruzi it was 1.07%; in assay [5], 27.1%. Also, the Percent Effect in assay [6] is 12.3%; in the assay filed under Homo sapiens it was -16%; in assay [7] it was 5.38%; in [8], 6.17%; in [9] it was -12.9%.
For `Cc1cc(C)c2c(OCC(=O)NC(C)C)nn(C)c2n1`, the Percent Effect in assay [1] is -3.72%; in assay [2], 10.8%; in assay [3], -1.72%; in assay [4], 25.4%; in the assay on Trypanosoma cruzi, 7.72%; in [5], 11.4%. Further, the Percent Effect in assay [6] was 6.9%; in the assay filed under Homo sapiens, 10.7%; in assay [7] it was 0.529%; in [8], 12.2%; in [9] it was -13%.
`CNC(=O)c1ccc(C(=O)N2CCCC2c2cnn(C)c2)cn1` (stereo not drawn): the Percent Effect was -3.23% in assay [1]; 7.89% in assay [2]; -6.87% in [3]; 5.79% in assay [4]; 3.08% in the assay on Trypanosoma cruzi; -2.88% in assay [5]. In addition, the Percent Effect was 9.05% in assay [6]; -13.2% in the assay listed under Homo sapiens; 5.42% in assay [7]; 6.17% in assay [8]; -6.61% in assay [9].
For `O=C(CN1CCOC(Cn2cccn2)C1)Nc1nncs1` (stereo not drawn), the Percent Effect in assay [1] was -7.55%; in [2], 10.4%; in assay [3], -7.65%; in assay [4] it was -17.4%; in the assay on Trypanosoma cruzi, 10.3%; in assay [5], -4%. In addition, the Percent Effect is 11.2% in assay [6]; 13.3% in the assay listed under Homo sapiens; 9.52% in assay [7]; 18.8% in [8]; -22.6% in assay [9].
For `Cc1cnc(Nc2nccnc2C2CCN(C)CC2)s1`, the Percent Effect is 3.01% in assay [1]; 13.3% in assay [2]; 9.68% in assay [3]; -6.36% in assay [4]; -4.92% in the assay with Trypanosoma cruzi; 0.699% in assay [5]. Also, the Percent Effect in assay [6] was 5.2%; in the assay filed under Homo sapiens, 10.5%; in assay [7], 7.45%; in [8], 8.97%; in assay [9], -6.78%.
In the case of `OCC1CCCN1c1cc(N2CCN(c3ccccn3)CC2)ncn1` (stereo not drawn), the Percent Effect was -1.51% in assay [1]; 2.6% in assay [2]; 5.09% in assay [3]; 12.8% in [4]; -1.27% in the assay with Trypanosoma cruzi; 3.58% in assay [5]. Further, the Percent Effect is 0.889% in assay [6]; 13.3% in the assay listed under Homo sapiens; 5.71% in assay [7]; 7.06% in [8]; -17.6% in assay [9].
`Cc1ncsc1C(=O)NC1CCN(CC(=O)N(C)c2ccccc2)CC1`: the Percent Effect was -6.03% in [1]; 18.4% in assay [2]; -4.03% in assay [3]; 6.55% in assay [4]; -0.654% in the assay with Trypanosoma cruzi; -0.719% in assay [5]. Further, the Percent Effect in [6] came out at 3.3%; in the assay filed under Homo sapiens it was 1.23%; in assay [7], 10.3%; in [8], 18.5%; in assay [9] it was 2.33%.
Turning to `Cc1cc(C)n(-c2cc(N3CCN(C(=O)C(C)(C)C)CC3)nc(C)n2)n1`, the Percent Effect is -2.73% in [1]; 5.33% in [2]; -1.22% in assay [3]; 6.39% in [4]; 2.04% in the assay with Trypanosoma cruzi; 14.1% in [5]. For the same molecule, the Percent Effect was 3.31% in assay [6]; 26.8% in the assay listed under Homo sapiens; 0.546% in assay [7]; 3.7% in assay [8]; -5.38% in [9].
